# DRD3 antagonist: qHTS of D3 Dopamine Receptor Antagonist: qHTS; D(3) dopamine receptor (Homo sapiens), P35462; D3R cells, DiscoveRx beta-arrestin luminescence, antagonist mode; hits give low values; max response, negative = inhibition, %; 360,000 compounds, 2.5% hits; AID 652054, 2013; in the data active means max response below about -50%; inconclusive means no clear call, values can overlap the other calls; further: on the % scale 0 is the no-effect control and ±100 the full control effect
# Target sequence (P35462 whole entry, looked up): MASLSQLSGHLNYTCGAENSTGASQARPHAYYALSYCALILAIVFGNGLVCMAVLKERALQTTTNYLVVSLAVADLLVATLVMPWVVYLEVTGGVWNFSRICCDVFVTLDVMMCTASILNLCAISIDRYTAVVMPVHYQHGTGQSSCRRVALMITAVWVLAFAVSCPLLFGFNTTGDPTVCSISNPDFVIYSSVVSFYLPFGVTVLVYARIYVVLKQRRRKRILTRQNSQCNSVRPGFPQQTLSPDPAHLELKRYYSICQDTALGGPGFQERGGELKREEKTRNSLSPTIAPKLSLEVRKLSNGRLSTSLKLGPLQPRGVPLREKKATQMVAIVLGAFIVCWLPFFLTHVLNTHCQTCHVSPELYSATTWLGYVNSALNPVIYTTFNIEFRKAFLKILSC
#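 Cells expressing the human receptor were seeded at 1500 cells/well, incubated overnight at 37 degrees C in 5% CO2, then exposed to library compounds with dopamine controls for 90 minutes at 37 degrees C before luminescent detection.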
# Glioma ERSR ind: qHTS for Inducers of the Endoplasmic Reticulum Stress Response (ERSR) in Human Glioma: qHTS | Potency, µM, for the others: at the highest dose activation, actives largely listed as activators | 420,000 compounds, 0.02% hits | U87-MG GRP78 promoter luciferase reporter, 16 h; further: potency means the concentration at half of the fitted maximal effect; series mostly up to about 76 µM; % of control where 0% means no effect; nearly all actives have a fitted effect of over 35% in size
#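 ERSR induction read as luciferase luminescence (Bright-Glo, 10 min at room temperature) in stably transfected human U87-MG glioma cells exposed to compounds for 16 h, using GRP78 as sensor.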
# D3 ag: qHTS of D3 Dopamine Receptor Agonist: qHTS | D(3) dopamine receptor (Homo sapiens), P35462 | D3R DiscoveRx beta-arrestin cells, luminescence, 90 min | max activation, % | 410,000 compounds, 0.58% hits | AID 652048, 2013; in the data active means max activation above about 30%; further: 0% is about no effect
#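 Agonist mode: compounds and dopamine controls were applied to plated cells for 90 min at 37 degrees C after an overnight attachment at 1500 cells/well. Luminescent read-out followed 30 - 60 minutes at room temperature with DiscoveRx detection reagent.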
# Nrf2 ARE act: qHTS of Nrf2 Activators. AREc32 ARE-luciferase reporter (MCF7-derived line), luminescence, 24 h. Potency, µM (highest dose often 46.1 µM), inactives show at the highest dose activation, usual class: activators. 410,000 compounds, 0.31% hits; further: potency means the concentration at half of the fitted maximal effect; % of control where 0% means no effect; nearly all actives have a fitted effect of over 65% in size
#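 AREc32_Fluc, 1000 cells/well, OPTI-MEM + 5% FBS, o/n 37 deg C 5% CO2; 23 nL cpd by pin tool, 24 hr; Steady-Glo 30 min RT, luminescence.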
# Active calls of the source: *; ? = inconclusive; nt = no result shown; [ ] = remark or other dose. This is a sample that favours compounds with a hit; in the whole collection about 3% have one here. Unless noted, the call rests on the fitted dose curve; in most records, active means well fitted curve in the direction sought with a large enough effect; inconclusive means small, poorly fitted or top-dose-only effect, or another doubt; inactive means no such curve, though single readings can be large; an effect the other way counts as inactive or inconclusive.
SMILES,DRD3 antagonist,Glioma ERSR ind,D3 ag,Nrf2 ARE act
CCc1cccc(C)c1NC(=O)Cn1nc(C)c2nn(-c3ccc(Cl)cc3)c(C)c2c1=O,nt,-1.8%,6.6,3.5%
COc1ccc(C2c3[nH]c4ccccc4c3C[C@H]3C(=O)N(C4CCN(Cc5ccccc5)CC4)CC(=O)N23)c(OC)c1 (some centres not stated),-29.7,-3.4%,-18.0,0.5%
COc1ccccc1C(=O)NC(CCSC)C(=O)NCC(c1ccco1)N(C)C (configuration not stated),-67.1*,-3.1%,-5.6,-0.5%
C=CCNc1nc(Nc2ccc(-c3nc4ccccc4o3)cc2)nc(N2CCOCC2)n1,7.6,0.7%,33.2*,?
C[C@H](CO)N1C[C@H](C)[C@@H](CN(C)S(=O)(=O)c2ccccc2)Oc2ccc(NS(=O)(=O)c3cn(C)cn3)cc2C1=O,-9.8,2.7%,-9.6,-0.4%
Cc1ccccc1C(=O)Nc1ccccc1OCc1cc(=O)n2ccccc2n1,nt,-2.9%,10.4,0.0%
O[C@H]1[C@H]2c3cc4c(cc3CN3CCC(=C[C@@H]1O)[C@H]23)OCO4,nt,-5.6%,nt,nt
COc1ccc(N=C2S/C(=C\c3ccc(Cl)c([N+](=O)[O-])c3)C(=O)N2CCN(C)C)cc1,-128.1*,-13.0%,-4.3,-3.3%
COc1ccc(OC)c(C2C(C(=O)Nc3nc4ccccc4s3)=C(C)NC3=C2C(=O)CCC3)c1 (configuration not stated),43.9,12.7%,30.3*,13.5%
Cc1cccc(CNS(=O)(=O)c2ccc3[nH]c(=O)ccc3c2)c1,nt,-1.9%,-1.1,0.5%
COc1cc2c(cc1OC)CN(CC(=O)Nc1ccc3c(c1)OCO3)CC2,-25.4,-3.0%,-5.1,0.0%
c1ccc(-c2c(-c3ccccc3)n(Cc3ccco3)c3ncnc(NCCCn4ccnc4)c23)cc1,-95.2*,-16.3%,2.7,3.4%
Cc1csc(SCC(=O)N2CCOc3ccc(C(O)C4CCCCC4)cc3C2)n1 (configuration not stated),nt,-1.1%,nt,nt
COc1cc2[nH]c(C(=O)NCCc3ccccc3)cc2c(OC)c1OC,-61.1*,2.9%,-14.8,0.3%
COCCn1c(C)cc(C(=O)CSc2nc3ccccc3c(=O)n2Cc2ccco2)c1C,16.2,-1.0%,43.4*,6.5%
O=C(NCc1ccccc1C(F)(F)F)c1cccc2c1C(=O)c1ccc(N3CCOCC3)cc1S2(=O)=O,72.5,-5.1%,37.6*,-1.7%
N#CCCOC1(C#CCN2CCCC2)CCCCC1,-88.2*,-0.8%,22.1,0.0%
C=C1C=C(C(F)F)n2ncc(C(=O)Nc3ccc(N(CC)CC)cc3)c2N1,nt,-3.9%,nt,nt
CCCCCCCC(=O)CC[C@H]1[C@@H](C/C=C/CCCC(=O)OC(C)C)[C@@H](O)C[C@H]1O,nt,-7.5%,nt,nt
Cc1cc(=O)n2[nH]c(=O)c(N=Nc3ccccc3)c2[nH]1,-83.8*,1.1%,-3.7,0.1%
O=[N+]([O-])c1ccc2c(c1)C=C/C2=C\c1ccccc1,nt,-0.2%,nt,nt
c1ccc(CN2CCN(Cc3c[nH]c4ccccc34)CC2)cc1,-59.8*,-2.7%,-45.5,20.4%
CCOc1ccccc1N1CCN(Cc2cnc(-c3ccccc3)[nH]2)CC1,-94.0*,-5.5%,-16.4,0.5%
CCc1ccc2ncc(S(=O)(=O)c3ccc(C)c(C)c3)c(N3CCCC3)c2c1,-55.8*,-5.4%,-2.3,6.4%
O=C(C[N+]12CCCc3cccc(c31)CCC2)c1ccc2ccccc2c1,nt,-1.7%,nt,nt
SMILES,DRD3 antagonist,Glioma ERSR ind,D3 ag,Nrf2 ARE act
CCn1c(CN2CCC(C)CC2)nc2cc(S(=O)(=O)N3CCCCC3)ccc21,-83.1*,-4.7%,-3.4,2.8%
COc1ccc(C(CNC(=O)c2cccc(NC(=O)c3cccs3)c2)N2CCCC2)cc1 (configuration not stated),-81.6*,-0.1%,-18.0,9.1%
O=C1c2ccccc2S(=O)(=O)c2cc(N3CCN(c4ccccc4)CC3)ccc21,77.6,-3.6%,51.7*,0.5%
Cc1cc(C)nc(SCc2ccc(C(=O)N/N=C/c3ccncc3)cc2)n1,-1.5,-2.5%,-20.4,-0.1%
O=C(Nc1cccc(F)c1)NC1CCN(Cc2ccccc2)CC1,-82.0*,-1.1%,-9.9,-0.4%
O=C(Nc1ccccc1-c1ccccc1)NC1CC2CCCC(C1)N2CCc1ccccc1 (configuration not stated),-9.6,-0.4%,0.6,0.2%
Oc1ccccc1C(Nc1nccs1)c1ccc2cccnc2c1O (configuration not stated),-8.4,-7.3%,33.3*,3.4%
Oc1cccc(/C=N/NC(=S)Nc2cccnc2)c1O,46.0,1.5%,25.0,11.1%
CCOC(=O)C1CCN(Cc2cnc(NC(=O)OC)s2)CC1,-6.5,-2.1%,10.7,-0.9%
c1ccc(-c2nc(-c3cnc4ccccc4n3)cs2)cc1,nt,-6.8%,nt,nt
O=C(CCN1C(=O)c2ccccc2C1=O)N1CCN(c2ccccc2)CC1,3.7,-2.7%,18.5,-0.7%
O=C1CC(C(=O)Nc2ccccc2)S/C(=N\N=C\c2ccco2)N1 (configuration not stated),10.1,-2.2%,23.9,?
Cn1c(=O)n(C)c2cc(N3CCOCC3)c(NC(=O)c3ccc(Cl)cc3)cc21,nt,-4.2%,-12.3,4.1%
O=C(O)[C@H](O)c1ccccc1,nt,nt,-13.8,nt
O=C(Cc1ccccc1)Nc1ccccc1N1CCOCC1,-52.4*,0.7%,4.9,0.0%
CCn1c(-c2nn(C)c(C)c2Cl)n[nH]c1=S,-8.6,-1.7%,-4.5,0.4%
O=c1cc2oc3cc(O)c(O)cc3c(-c3ccccc3O)c-2cc1O,-13.0,17.1%,-1.0,?
Cc1c2ccccc2nc2c(F)c(NCCO)c(F)c(F)c12,9.3,4.5%,5.3,16.9%
OC1(C#Cc2c(-c3ccsc3)oc3ccc(N4CCOCC4)cc23)CCCCC1,61.6,-3.4%,2.1,15.2%
O=C(c1ccc(Br)o1)N(Cc1ccccc1)c1ccccn1,10.6,-3.7%,32.1*,-0.1%
O=C(NC(c1ccc(Cl)cc1)c1cnccn1)C1CCN(Cc2ccc(Oc3ccccc3)cc2)CC1 (configuration not stated),?,-3.9%,-12.5,1.4%
O=C(C1CC2CCC1C2)N1CCN(Cc2ccc3c(c2)OCO3)CC1 (configuration not stated),-56.2*,0.5%,-5.3,1.9%

# Bioassay records (PubChem BioAssay)
